Source: PubChem (Broad Institute)
LMP1 NFkB inh – reduces LMP1-driven NF-kappaB luciferase signal; LMP1-induced NF-kappaB luciferase reporter cells, luminescence; inhibition, % at 12.5 µM; 350,000 compounds, 0.69% hits; AID 504558; in the data active = inhibition above about 41%; inconclusive = no clear call, values can overlap the other calls;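 note: 0% = neutral control wells and 100% = reference inhibitor control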
EWS-Fli block – blocks EWS/Fli oncoprotein-driven transcription; inhibition, % at 12.6 µM; A673 NR0B1-luciferase reporter, viability-normalised; 350,000 compounds, 0.67% hits; AID 651661;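 active = mean inhibition of at least 50% after viability correction, with every replicate also passing that limit; inconclusive = mean reaches 50% but only one of two replicates passes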;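 note: firefly luciferase signal divided by Alamar Blue viability fluorescence both relative to DMSO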
PAX8 inh HTS – inhibitors of PAX8 transcriptional activity in RMG-I cells; AID 652154; RMG-I TPO-luciferase reporter, SteadyGlo, 24 h; 360,000 compounds, 1.2% hits; inhibition, % at 12.6 µM;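 active = mean replicate inhibition at least 60% with every replicate also reaching 60%; inconclusive = only one of the two criteria is met; inactive = mean below 60% and not all replicates reaching 60%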;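 note: luciferase light reporting Pax8 driven TPO promoter activity; plate controls were median of neutral control wells for no effect and mitoxantrone controls for full effect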
LGR2 inh – Drosophila LGR2 receptor signaling inhibition. HEK293 LGR2, CRE-luciferase, bursicon-stimulated, 4 h. inhibition, % at 9.99 µM. 380,000 compounds, 0.35% hits;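 active = drop in luminescence signal, shown as inhibition above about 50% in the replicate tests, limit read from the data, passing the limit was not always enough; inconclusive = probably only some replicates passing the limit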;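 note: agonist challenge used bursicon conditioned medium at about half maximal strength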
PGC1a acetyl inh – lowers PGC1a acetylation signal in U2OS cells; AlphaScreen anti-acetyl-lysine; with virally co-expressed GCN5 acetyltransferase; inhibition, % at 15.6 µM; 350,000 compounds, 0.17% hits; AID 651687;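 active = every replicate shows inhibition of at least 40%; inconclusive = mean inhibition at least 40% but some replicate below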;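 note: 0% = neutral control wells and 100% = positive control wells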
MITF TRPM1 inh – reduces MITF-dependent TRPM1 promoter luciferase signal | SK-MEL-5 TRPM1 promoter luciferase, 24 h | inhibition, % at 12.5 µM | 330,000 compounds, 0.83% hits;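 active = mean inhibition across replicates of 60% or more, whatever share of single replicates reaches that level; inconclusive = some that reach 60%, reason not given; inactive = mean inhibition across replicates below 60%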
* hit, by the source's call. This is a sample that favours compounds with a hit; in the whole collection about 2.2% have one here.

How did O=C(Nc1ccccn1)c1ccc(-c2ccccc2)cc1 do in these assays?
LMP1 NFkB inh: 47.0*; EWS-Fli block: 72.7*; PAX8 inh HTS: -1.3; LGR2 inh: 70.3*; PGC1a acetyl inh: 1.2; MITF TRPM1 inh: 13.4

What do the screens show for `CS(=O)(=O)N(Cc1ccc(Cl)cc1)c1ccc(C(=O)NCc2ccccn2)cc1`?
LMP1 NFkB inh: -7.6; EWS-Fli block: 1.8; PAX8 inh HTS: -3.7; LGR2 inh: 17.2; PGC1a acetyl inh: -3.2; MITF TRPM1 inh: 7.6

Results for CC(=O)n1cc(N(C(=O)CCl)c2ccccc2)c2ccccc21 ?
LMP1 NFkB inh: 7.3; EWS-Fli block: 40.2; PAX8 inh HTS: 108.9*; LGR2 inh: 11.7; PGC1a acetyl inh: 6.3; MITF TRPM1 inh: 65.7*

What do the screens show for `Cc1nc(-c2cccc(NC(=O)c3ccco3)c2)cs1`?
LMP1 NFkB inh: -12.7; PAX8 inh HTS: -37.9; LGR2 inh: -6.3; MITF TRPM1 inh: -14.6

How did S=C(c1ccc2c(c1)OCO2)N1CCN(c2cccc(Cl)c2)CC1 do in these assays?
LMP1 NFkB inh: 6.7; EWS-Fli block: 59.7*; PAX8 inh HTS: 42.2; LGR2 inh: 13.3; PGC1a acetyl inh: 3.8; MITF TRPM1 inh: 14.5

How did O=C(C1CCCC1)N1C[C@@H]2[C@H](c3ccccc31)[C@H](CO)N2C(=O)c1ccccc1 do in these assays?
EWS-Fli block: -5.0; PAX8 inh HTS: -8.6; LGR2 inh: -13.5; PGC1a acetyl inh: -7.3

How did O=[N+]([O-])c1cccc(N=Nc2ccc(O)cc2O)c1 do in these assays?
LMP1 NFkB inh: -1.4; EWS-Fli block: -18.2; PAX8 inh HTS: 80.6*; LGR2 inh: 18.7; PGC1a acetyl inh: -17.8; MITF TRPM1 inh: -3.5

How did Cc1cc(C(=O)Nc2ccc3c(c2)C(=O)N(C)[C@H]2CC[C@@H](CC(=O)NC4CCCC4)O[C@@H]2CO3)no1 do in these assays?
EWS-Fli block: 0.3; PAX8 inh HTS: -18.6; LGR2 inh: 0.7; PGC1a acetyl inh: 2.2

How did COc1ccccc1NC(=O)N1CCCCN2[C@H](C1)[C@@H](c1ccc(-c3ccccc3)cc1)[C@@H]2CO do in these assays?
EWS-Fli block: -4.4; PAX8 inh HTS: -22.7; PGC1a acetyl inh: -4.3

Results for CC1CCc2nc(N)c(C#N)c(-c3ccncc3)c2C1 (centres undefined) ?
LMP1 NFkB inh: 5.7; PGC1a acetyl inh: 7.7; MITF TRPM1 inh: 1.5

Results for Cc1ccc2nc(NC(=O)c3ccccn3)sc2c1 ?
LMP1 NFkB inh: 81.5*; EWS-Fli block: 83.9*; PAX8 inh HTS: 71.5*; LGR2 inh: 102.6*; PGC1a acetyl inh: -6.8; MITF TRPM1 inh: 93.8*

Results for Cc1ccc(C(=O)N/C(=C\c2ccc3c(c2)OCO3)C(=O)N2CCOCC2)cc1 ?
LMP1 NFkB inh: 2.7; EWS-Fli block: 1.9; PAX8 inh HTS: -20.6; LGR2 inh: -1.1; MITF TRPM1 inh: 11.8

Results for O=C(CCN1C(=O)/C(=C\C=C\c2ccccc2)SC1=S)Nc1ccccc1C(=O)O ?
LMP1 NFkB inh: -12.0; PAX8 inh HTS: -3.2; LGR2 inh: -16.2; MITF TRPM1 inh: 4.2

Results for CCCCC[C@@H](C)N1C[C@H](COCc2ccccc2)Oc2cc(N3CC[C@@H](N(C)C)C3)ccc2S1(=O)=O ?
EWS-Fli block: 42.2; PAX8 inh HTS: 84.5*; LGR2 inh: 24.2

What do the screens show for `Cc1ccc2nc(-c3ccccn3)[nH]c2c1`?
LMP1 NFkB inh: 40.7*; EWS-Fli block: 44.3; PAX8 inh HTS: -31.7; LGR2 inh: 82.1*; PGC1a acetyl inh: 3.0; MITF TRPM1 inh: 11.5

How did FC(F)(F)c1ccc(-c2nc3ccccc3s2)cc1 do in these assays?
EWS-Fli block: -65.5; PAX8 inh HTS: -49.7; LGR2 inh: -86.2; PGC1a acetyl inh: 2.1

How did CN(C)c1ccc(/C=C/c2ccc3c4ccccc4ccc3[n+]2-c2ccccc2)cc1 do in these assays?
LMP1 NFkB inh: -18.6; EWS-Fli block: 61.7*; PAX8 inh HTS: 102.5*; LGR2 inh: inconclusive; PGC1a acetyl inh: 43.5*; MITF TRPM1 inh: 103.5*

Results for C[C@@H]1CN([C@H](C)CO)C(=O)c2cc(-c3ccccc3F)cnc2O[C@H]1CN(C)Cc1ccc(F)cc1 ?
EWS-Fli block: 3.4; LGR2 inh: -6.4; PGC1a acetyl inh: -14.7

How did COc1ccc(-c2ccc3c(c2)[C@H]2[C@H](CCN2S(=O)(=O)c2ccccc2C)[C@H](CO)N3C)cc1 do in these assays?
EWS-Fli block: 11.5; PAX8 inh HTS: 69.4*; LGR2 inh: 19.1; PGC1a acetyl inh: 3.2

How did c1ccc2nc(-c3nc4ccccc4o3)ccc2c1 do in these assays?
LMP1 NFkB inh: 4.9; LGR2 inh: 85.3*; PGC1a acetyl inh: -5.6; MITF TRPM1 inh: 53.4

How did COc1ccc(S(=O)(=O)N[C@H]2C=C[C@@H](CC(=O)NCCc3ccncc3)O[C@@H]2CO)cc1 do in these assays?
LGR2 inh: -8.4; PGC1a acetyl inh: 0.0

Results for COc1ccc([Si](C)(C)[C@H]2[C@H](CCO)O[C@@]3(C(=O)N(Cc4cccc(NC(=O)[C@H](C)O)c4)c4ccccc43)[C@@H]2C)cc1 ?
EWS-Fli block: 16.9; PAX8 inh HTS: 86.4*; PGC1a acetyl inh: -15.8

How did O=C(c1cc(-c2ccco2)on1)N1CCN(C(c2ccccc2)c2ccccc2)CC1 do in these assays?
LMP1 NFkB inh: 3.5; LGR2 inh: 13.1; PGC1a acetyl inh: -21.7; MITF TRPM1 inh: 75.0*

How did C[C@H]1CCCCO[C@H](CN(C)C)[C@@H](C)CN([C@@H](C)CO)C(=O)c2cc(NC(=O)Nc3cccc4ccccc34)ccc2O1 do in these assays?
EWS-Fli block: -0.5; PAX8 inh HTS: 46.3; LGR2 inh: 1.3; PGC1a acetyl inh: -2.7

What do the screens show for `CN(C)C(=O)C[C@H]1CC[C@@H]2[C@@H](COc3ccc(NS(=O)(=O)c4cccc(F)c4)cc3C(=O)N2C)O1`?
EWS-Fli block: 4.1; PAX8 inh HTS: -18.2; LGR2 inh: -5.5; PGC1a acetyl inh: -1.2

Results for COc1ccc(-c2csc(N3CCN(c4cc(C)nc5ccccc45)CC3)n2)cc1OC ?
LMP1 NFkB inh: 31.1; EWS-Fli block: 29.5; PAX8 inh HTS: 36.3; PGC1a acetyl inh: -8.3; MITF TRPM1 inh: 72.9*

Results for CCOc1ccc(CCN2C(=S)N([C@@H](Cc3ccc(O)cc3)CN3CCC[C@@H]3CN3C(=S)NC[C@@H]3CC(C)C)C[C@@H]2Cc2ccc(O)cc2)cc1 ?
EWS-Fli block: 33.5; PAX8 inh HTS: 97.9*; LGR2 inh: 2.3; PGC1a acetyl inh: -16.1

Results for O=C(C[C@H]1C[C@@H]2c3cc(NC(=O)Nc4ccc(C(F)(F)F)cc4)ccc3O[C@@H]2[C@@H](CO)O1)NCc1cccnc1 ?
EWS-Fli block: 1.0; PAX8 inh HTS: 36.5; LGR2 inh: 6.3; PGC1a acetyl inh: -0.2
